Assay results as given in PubChem BioAssay (NCI).
Where “and” joins values, the source holds several entries; their conditions need not be identical. Equal entries are not always repeated. The panel holds about 79,000 compounds, 15% with a hit somewhere; the sample as a whole holds those more often. Unmarked numbers belong to inactive results. Calls of active or inactive are those of the source. No stated cut-off is given here; in the data, active means growth inhibition above about 70%; inactive means the rest.

Legend:
[1] = NCI Yeast Anticancer Drug Screen. Data for the rad50 strain (AID 155);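 further: 0% = growth of vehicle-only cultures of the same strain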; conditions: S. cerevisiae rad50 strain growth inhibition, hits give high values
In short: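 Yeast carrying a defined DNA repair defect were exposed to test compounds, and growth was compared with vehicle-treated controls to give percent inhibition.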

[2] = NCI Yeast Anticancer Drug Screen. Data for the mec2-1 strain (AID 157); conditions: S. cerevisiae mec2-1 strain, hits give high values
In short: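 Mutant yeast (mec2-1) grown with compound; growth inhibition relative to vehicle control reported.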

[3] = NCI Yeast Anticancer Drug Screen. Data for the sgs1 mgt1 strain (AID 161);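 further: 0% = growth of cultures given vehicle only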; conditions: S. cerevisiae sgs1 mgt1 strain, hits give high values
In short: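 Growth of a repair-deficient yeast mutant was monitored after compound treatment and expressed as inhibition relative to vehicle-treated cultures.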

[4] = NCI Yeast Anticancer Drug Screen. Data for the cln2 rad14 strain (AID 165);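 further: 0% = growth equal to vehicle treated cultures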; conditions: S. cerevisiae cln2 rad14 strain, hits give high values
In short: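 Readout is yeast growth inhibition versus vehicle-treated controls, using a strain with cln2 and rad14 alterations exposed to compound.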

[5] = NCI Yeast Anticancer Drug Screen. Data for the bub3 strain (AID 167); conditions: S. cerevisiae bub3 mutant strain, hits give high values
In short: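 Compounds were applied to a genetically altered yeast strain carrying a cell-cycle control defect. Growth inhibition was scored against vehicle-treated controls.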

[6] = NCI Yeast Anticancer Drug Screen. Data for the mlh1 rad18 strain (AID 175); conditions: S. cerevisiae mlh1 rad18 strain growth inhibition, hits give high values
In short: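 Genetically defined yeast (DNA repair-deficient) exposed to compounds; growth inhibition determined relative to vehicle.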

[7] = at 5.0 µM (retest, dose inferred, filed as 0.5)
[8] = at 50.0 µM (retest, dose inferred, filed as 5.0)

Structure (SMILES)	growth inhibition ([1]; at 50.0 µM)	growth inhibition ([2]; at 50.0 µM)	growth inhibition ([3]; at 50.0 µM)	growth inhibition ([4]; at 50.0 µM)	growth inhibition ([5]; at 50.0 µM)	growth inhibition ([6]; at 50.0 µM)	growth inhibition [2, 7]	growth inhibition [2, 8]	growth inhibition [3, 7] [%]	growth inhibition [3, 8]	growth inhibition [4, 7]	growth inhibition [4, 8]	growth inhibition [5, 7]	growth inhibition [5, 8]	growth inhibition [6, 7]	growth inhibition [6, 8]	growth inhibition [1, 7]	growth inhibition [1, 8]
Nc1ccc(S(=O)(=O)O)c2ccccc12	-17.7% and -12.8% and 15.7%	-18.1% and 3.25% and 3.85%	-10.4% and -28.8% and 7.35%	6.25% and -52.1% and -17.6%	-1.95% and -17.8% and 7.6%	-12.8% and -40% and 8.1%												
O=c1c2ccccc2sc2c(CO)ccc(NCCN3CCCCC3)c12		23.6%	34.5%	24.5%	25.4%	40.1%	6%	-21%	-9	35%	-21%	13%	12%	13%	2%	40%		
O=[N+]([O-])c1ccc2c(c1)[n+]([O-])c1[nH]c3ccccc3c1[n+]2[O-] (tested in a mixture with another compound)	93.2% (active)		82.9% (active)	89.8% (active)	81.8% (active)	86.3% (active)			68	91% (active)	48%	85% (active)	64%	90% (active)	78% (active)	91% (active)	85% (active)	88% (active)
C(=P(c1ccccc1)(c1ccccc1)c1ccccc1)[P+](c1ccccc1)(c1ccccc1)c1ccccc1	99.3% (active)	99.3% (active)		98.7% (active)	99% (active)	99.2% (active)	99% (active)	100% (active)			98% (active)	99% (active)	98% (active)	99% (active)	99% (active)	99% (active)	98% (active)	99% (active)
OCC(O)C(O)C(O)C(O)CNCC(O)C(O)C(O)C(O)CO (stereo not drawn)	5.3% and 10.1% and 19.6%	15% and 17.2% and 10.3%	12.8% and 14.3% and -2.5%	-6.2% and -7.7% and -3.1%	13% and 14.2% and 3.75%	17.4% and 21% and 20.8%												
Cc1ccc(S(=O)(=O)OCC(O)C(O)COS(=O)(=O)c2ccc(C)cc2)cc1 (stereo not drawn)	35.8% and -13.8% and 12.6%	-10.2% and -4.45% and -13.8%	25.3% and -27.6% and -5.9%	11.1% and -21.9% and -13.5%	9.15% and -12.4% and 6.35%	26.1% and -1.9% and -2.9%												
Fc1ccc(NC(=S)SCc2ccccc2)cc1F	97.3% (active)	99% (active)		92.5% (active)	89.8% (active)	99.2% (active)	2%	92% (active)			-6%	81% (active)	6%	95% (active)	0%	97% (active)	4%	89% (active)
CC(C)C1=C(O)c2ccccc2C(=O)C1=O	86.8% (active)		90.5% (active)	62.6%	84.3% (active)	90.2% (active)			38	97% (active)	-21%	86% (active)	11%	97% (active)	18%	98% (active)	-9%	97% (active)
Cc1ccc(/[N+]([O-])=C/c2ccccc2)cc1		99.2% (active)	95.7% (active)	52.8%	99% (active)	79.2% (active)	4%	-17%	-13	-2%	-46%	-25%	-12%	13%	-27%	-20%		
O=c1c2cccc3cccc(c4oc5c6cccc7cccc(c(=O)c5c14)c76)c32	95.5% (active)		97.2% (active)	93.9% (active)	96.3% (active)	98.9% (active)			15	97% (active)	13%	88% (active)	37%	94% (active)	17%	97% (active)	16%	92% (active)
Cc1ccc(S(=O)(=O)NNc2nc(N(C)C)nc(N(C)C)n2)cc1		5.4%	5.5%	52.2%	4.4%	3.85%	7%	14%	3	13%	4%	4%	-1%	4%	2%	8%		
CCCCCCCN=C(N)c1ccc(C(=O)OC2CCCCC2)cc1	96.8% (active)		99% (active)	96.4% (active)	97.5% (active)	99% (active)			34	98% (active)	1%	70% (active)	1%	73% (active)	21%	90% (active)	-1%	84% (active)
O=c1c(Cl)c(Cl)c(=O)c2sc3cc(Cl)ccc3[nH]c1=2	95.5% (active)		88% (active)	95% (active)	95.5% (active)	96.9% (active)			-3	46%	2%	7%	6%	19%	2%	59%	6%	51%
CCCC(Sc1ccccc1)c1ccccc1NC(C)=O (stereo not drawn)		58.9%	89.9% (active)	37%	45.6%	67.5%	0%	8%	1	26%	6%	33%	6%	41%	2%	15%		
